A selection: hits, their analogues and other compounds. The true share with any hit is near 2.3%.
ANO1 activ = TMEM16A chloride channel activators or potentiators, primary screen, cell-based, HTS | Anoctamin-1 (Mus musculus), Q8BHY3 | HEK293 TMEM16A/YFP-H148Q/I152L, iodide quench fluorescence; stronger effect = lower value | B-score at 10 µM | 340,000 compounds, 0.3% hits;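 active = fluorescence-ratio B-score plate-corrected deviation score at least 3 library SD below zero, with starting fluorescence score within 5 deviations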;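 note: channel opened by trigger with iodide after compound preincubation; score built on the fluorescence ratio of max minus min over baseline; more negative score means more quench and so TMEM16A activation or potentiation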
ANO1 block = TMEM16A chloride channel inhibitors, primary screen, cell-based, HTS. Anoctamin-1 (Mus musculus), Q8BHY3. HEK293 TMEM16A/YFP iodide influx fluorescence, ionomycin. normalized B-score (activity score, 25-100; higher = stronger inhibition) at 10 µM. 310,000 compounds, 1.2% hits;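 active = ratio plate-corrected score three or more library SD toward inhibition, starting fluorescence score within five deviations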;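 note: score derived from kinetic fluorescence span divided by baseline fluorescence per well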
CHT inh = inhibitors of human choline transporter CHT; High affinity choline transporter 1 (Homo sapiens), Q9GZV3; CHT-expressing cells, membrane potential dye, choline response; stronger effect = lower value; B-score at 10 µM; 310,000 compounds, 0.86% hits;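 active = B-score over 3 SD under the library average, and starting fluorescence ratio not unusually high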;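 note: choline stimulus applied at its EC90 after an EC20 pre-addition; B-score computed on integrated fluorescence ratio after choline addition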
CHT allo act = CHT positive allosteric modulators, primary screen, cell-based, membrane potential dye, choline EC20; B-score at 10 µM; AID 488977, 2010; CHT-expressing cells; stronger effect = higher value; LV-AA mutant CHT in HEK293 cells; 310,000 compounds, 0.49% hits;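 active = initial fluorescence not abnormally high and integrated response B-score, plate-corrected, over 3 SD above library mean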
TMEM16A reconf = TMEM16A chloride channel inhibitors, confirmation, cell-based, re-confirmation; shares compounds with ANO1 block; HEK293 TMEM16A/YFP-H148Q, iodide quench fluorescence; ionomycin added to raise cell calcium; inhibition, % at 10 µM; 2,300 compounds, 39% hits;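 active = mean duplicate percent inhibition, scaled so buffer wells are 0 and the reference blocker 100, over three buffer SD above buffer mean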
TMEM16A Ca cntr = calcium mobilization in TMEM16A/YFP HEK293 cells, confirmation, counter-screen for TMEM16A inhibitor project | shares compounds with ANO1 block | Fluo4 calcium mobilization | calcium response (% of ionomycin), % at 10 µM | 2,300 compounds, 2% hits | AID 652231, 2013;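 active = duplicate-averaged calcium signal over 20% of the ionomycin maximum, relative to buffer baseline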;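 note: each well's signal is peak minus trough fluorescence divided by its pre-addition baseline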
YFP-HEK293 quench = iodide YFP quench changes in parental YFP-HEK293, counter-screen for TMEM16A inhibitor project, cell-based; AID 652233, 2013; 2,300 tested, under 10 active; shares compounds with ANO1 block; YFP ratio F(max-min)/F0 at 10 µM; ionomycin;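 active = yellow fluorescent protein signal ratio exceeding the buffer control mean by over 5 SD of those controls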;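 note: ratio is mean of duplicate wells from kinetic YFP trace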
ClC-1 inh = ClC-1 chloride channel inhibition, selectivity assay for TMEM16A inhibitor project, cell-based, voltage-dependent ClC-1 | CHO ClC-1-YFP, iodide influx fluorescence quench; iodide control reads 0, buffer control 100 | AID 652236, 2013 | 2,300 tested, under 10 active | ratio percent, % at 10 µM | shares compounds with ANO1 block;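 active = duplicate-mean ratio percent above the mean of iodide-only control wells, which defines zero, plus 5 of their SD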;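 note: higher percent means stronger block of ClC-1 iodide influx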
Target sequence (P35524 whole entry, looked up): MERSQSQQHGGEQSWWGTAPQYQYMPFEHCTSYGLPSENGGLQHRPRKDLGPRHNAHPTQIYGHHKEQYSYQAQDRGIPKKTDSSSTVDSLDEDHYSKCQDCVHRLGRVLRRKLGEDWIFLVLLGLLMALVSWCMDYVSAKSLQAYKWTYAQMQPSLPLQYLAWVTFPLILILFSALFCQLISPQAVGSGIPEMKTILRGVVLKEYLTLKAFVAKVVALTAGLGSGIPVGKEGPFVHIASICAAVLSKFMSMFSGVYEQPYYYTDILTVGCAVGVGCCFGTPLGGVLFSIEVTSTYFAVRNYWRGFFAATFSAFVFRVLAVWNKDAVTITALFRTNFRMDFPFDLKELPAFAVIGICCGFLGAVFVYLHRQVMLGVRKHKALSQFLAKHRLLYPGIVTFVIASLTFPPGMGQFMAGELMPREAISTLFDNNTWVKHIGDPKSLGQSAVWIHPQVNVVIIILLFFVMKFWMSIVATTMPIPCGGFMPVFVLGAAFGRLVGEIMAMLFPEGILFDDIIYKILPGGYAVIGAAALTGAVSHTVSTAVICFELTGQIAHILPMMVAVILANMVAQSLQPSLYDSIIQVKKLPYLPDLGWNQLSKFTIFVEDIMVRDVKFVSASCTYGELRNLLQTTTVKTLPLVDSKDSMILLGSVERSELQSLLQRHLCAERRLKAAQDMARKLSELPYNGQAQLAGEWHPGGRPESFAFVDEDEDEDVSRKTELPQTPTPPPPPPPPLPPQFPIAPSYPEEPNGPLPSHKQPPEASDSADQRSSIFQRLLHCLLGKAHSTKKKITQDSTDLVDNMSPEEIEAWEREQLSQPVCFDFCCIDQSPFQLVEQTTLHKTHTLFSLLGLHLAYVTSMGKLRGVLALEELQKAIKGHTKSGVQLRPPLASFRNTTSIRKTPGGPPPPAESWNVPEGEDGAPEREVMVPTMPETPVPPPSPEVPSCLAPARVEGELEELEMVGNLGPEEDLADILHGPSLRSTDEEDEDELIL
Of the large screens only hits and unclear results are named; the others gave an inactive call (follow-up assays come after a bar, where shown).

CSc1ccc(CN(C)C(=O)C(Cc2ccccc2)NC(=O)c2ccccc2)cc1 (stereo unspecified)	none
COc1ccccc1C(=O)NC(=O)Nc1nc(-c2ccccc2)cc(C(F)(F)F)n1	ANO1 block 25 | TMEM16A reconf inactive | TMEM16A Ca cntr inactive | YFP-HEK293 quench inactive | ClC-1 inh inactive
Cc1ccc(S(=O)(=O)NCC(c2ccco2)S(=O)(=O)c2ccccc2)cc1 (stereo unspecified)	ANO1 block 25 | TMEM16A reconf inactive | TMEM16A Ca cntr inactive | YFP-HEK293 quench inactive | ClC-1 inh inactive
Cc1ccc2c(CSc3nnc4ccccn34)cc(=O)oc2c1C	none
COc1ccc(CNCC(O)COc2ccc(C(C)(C)c3ccccc3)cc2)cc1 (stereo unspecified)	ANO1 block 25 | TMEM16A reconf 26% | TMEM16A Ca cntr inactive | YFP-HEK293 quench inactive | ClC-1 inh inactive
CCOc1ccc(C(=O)N2CCN(Cc3ccccc3)CC2)cc1OCC	none (no result: ANO1 block, CHT inh, CHT allo act)
CSc1ccc(C(=O)C2CCCN(C(=O)CCc3c(C)nn(C)c3C)C2)cc1 (stereo unspecified)	ANO1 block 25 | TMEM16A reconf inactive | TMEM16A Ca cntr inactive | YFP-HEK293 quench inactive | ClC-1 inh inactive
COc1ccccc1C(=O)OCC(=O)Nc1ccc(OC(F)F)cc1	none
Clc1ccc2[nH]c3c(N4CCC5(CC4)OCCO5)ncnc3c2c1	ANO1 block 100 (no result: ANO1 activ) | TMEM16A reconf 44% | TMEM16A Ca cntr inactive | YFP-HEK293 quench inactive | ClC-1 inh inactive
C=CCOC(=O)C1=C(C)NC(C)=C(C(=O)OCC=C)C1c1ccco1	none | TMEM16A reconf inactive | TMEM16A Ca cntr inactive | YFP-HEK293 quench inactive | ClC-1 inh inactive
Cc1cc(C)nc(SCC(=O)Nc2ccc(N3CCOCC3)c(Cl)c2)n1	ANO1 block 100 | TMEM16A reconf inactive | TMEM16A Ca cntr inactive | YFP-HEK293 quench inactive | ClC-1 inh inactive
CC1(C)C(=O)CC[C@]2(C)C3C(=O)C=C4[C@H]5C[C@@](C)(C(=O)O)CC[C@]5(C)CC[C@]4(C)[C@]3(C)CC[C@@H]12 (stereo partly specified)	none
Cc1ccc(C(=O)O/N=C(\N)c2cccc([N+](=O)[O-])c2)cc1	none
CCc1nnc2sc(-c3ccc(NC(=O)CSc4ccc(Cl)cc4)cc3)nn12	none | TMEM16A reconf inactive | TMEM16A Ca cntr inactive | YFP-HEK293 quench inactive | ClC-1 inh inactive
COCCn1c(SCc2csc(-c3ccccc3)n2)nc2ccccc21	ANO1 block 100 | TMEM16A reconf 24% | TMEM16A Ca cntr inactive | YFP-HEK293 quench inactive | ClC-1 inh inactive
CCc1ccc(NC(=O)Cn2cnc3c(=O)n(C)c(=O)n(C)c32)cc1	none
O=C(CCC1CCCC1)N1CCN(C(=O)c2cccnc2)CC1	none (no result: ANO1 activ)
Cc1ccc(NC(NC(=O)c2cccs2)C(Cl)(Cl)Cl)cc1C (stereo unspecified)	ANO1 block 100 | TMEM16A reconf 28% | TMEM16A Ca cntr inactive | YFP-HEK293 quench inactive | ClC-1 inh inactive
O=c1cc(C(F)(F)F)[nH]c2c(OC(F)(F)F)cccc12	ANO1 block 100 | TMEM16A reconf 28% | TMEM16A Ca cntr inactive | YFP-HEK293 quench inactive | ClC-1 inh inactive
c1ccc2c(c1)OCC(CNc1ncnc3sccc13)O2 (stereo unspecified)	ANO1 block 25 | TMEM16A reconf inactive | TMEM16A Ca cntr inactive | YFP-HEK293 quench inactive | ClC-1 inh inactive
c1ccc(-c2nc(CSc3nnc(-c4cccs4)o3)cs2)cc1	ANO1 block 100 | TMEM16A reconf inactive | TMEM16A Ca cntr inactive | YFP-HEK293 quench inactive | ClC-1 inh inactive
COc1ccc(-n2cc(C#N)c(=O)[nH]c2=O)cc1	none
CN(C)c1nccc(N(Cc2ccccc2)Cc2ccccc2)c1C#N	ANO1 block 25 | TMEM16A reconf inactive | TMEM16A Ca cntr inactive | YFP-HEK293 quench inactive | ClC-1 inh inactive
CC(Sc1nc2ccccc2s1)C(=O)c1c(N)n(C)c(=O)n(C)c1=O (stereo unspecified)	ANO1 block 100 | TMEM16A reconf inactive | TMEM16A Ca cntr inactive | YFP-HEK293 quench inactive | ClC-1 inh inactive
CC(C)(C)c1ccc(OCC(=O)NNC(=O)CCc2ccccc2)cc1	none
COc1ccccc1OCCOCCn1cnc2ccccc2c1=O	none
Cc1ccc(NC(=O)C2=CCN(S(=O)(=O)c3ccc(F)cc3)CC2)c(C)c1	ANO1 block 100 | TMEM16A reconf inactive | TMEM16A Ca cntr inactive | YFP-HEK293 quench inactive | ClC-1 inh inactive
Cc1ccc(Nc2nc(-c3cccs3)cs2)nc1	ANO1 block 100 | TMEM16A reconf inactive | TMEM16A Ca cntr inactive | YFP-HEK293 quench inactive | ClC-1 inh inactive
Oc1c(C=Nc2cccnc2)sc2ccccc12	none | TMEM16A reconf inactive | TMEM16A Ca cntr inactive | YFP-HEK293 quench inactive | ClC-1 inh inactive
CC1Sc2ccc(S(=O)(=O)N3CCC(C(=O)Nc4ccc(Cl)cc4)CC3)cc2NC1=O (stereo unspecified)	ANO1 block 25 | TMEM16A reconf 32% | TMEM16A Ca cntr inactive | YFP-HEK293 quench inactive | ClC-1 inh inactive
O=C(CCC1CCCCC1)Nc1ccccc1-c1ccccc1	ANO1 block 100 | TMEM16A reconf 26% | TMEM16A Ca cntr inactive | YFP-HEK293 quench inactive | ClC-1 inh inactive
CCOC(=O)c1cn(Cc2ccccc2)c(C(=O)OC(C)(C)C)c1O	ANO1 block 100 | TMEM16A reconf 32% | TMEM16A Ca cntr inactive | YFP-HEK293 quench inactive | ClC-1 inh inactive
O=C(C[n+]1cccc2ccccc21)c1ccccc1	none
C[C@H](NC(=O)[C@H](Cc1ccccc1)n1c(=O)[nH]c2ccccc2c1=O)C(=O)N1CCC(C(=O)O)CC1	none
CCOC(=O)N1CCN(c2ccc(C(C)=O)cc2F)CC1	none
CC1Sc2ccc(S(=O)(=O)CCC(=O)NCc3ccc(Cl)cc3)cc2NC1=O (stereo unspecified)	ANO1 block 25 | TMEM16A reconf inactive | TMEM16A Ca cntr inactive | YFP-HEK293 quench inactive | ClC-1 inh inactive
Cc1cccc(CNc2ccc(C(CC(N)=O)NC(=O)c3ccccc3)cc2[N+](=O)[O-])c1 (stereo unspecified)	none
CC1CCN(S(=O)(=O)N2CCC(C(=O)NCCC3=CCCCC3)CC2)CC1	none
COc1cccc(/C=N/NC(=O)C(=O)NCc2cccnc2)c1O	none
O=S(=O)(c1ccccc1)N1CCN=C1SCc1ccc(Cl)cc1	ANO1 block 25 | TMEM16A reconf inactive | TMEM16A Ca cntr inactive | YFP-HEK293 quench inactive | ClC-1 inh inactive
